Results from the supplement of paper PMC11732987, “Enantioselective OTUD7B fragment discovery through chemoproteomics screening and high-throughput optimisation” (Communications Chemistry, 2025).

What was measured:
Experiment in all cases: log2 ratio of Biotin-Ahx-Ub-VS probe labelling (fragment/DMSO); higher = less target engagement (more negative = stronger competition), active = hit call of the paper (q ≤ 0.05, log2 ratio ≤ -1)
Details in all cases: compound concentration: 200 uM; treatment time: 3 h
[1] = molecular target: T1, USP42 (UniProt Q9H9J4)
T1 sequence (whole entry): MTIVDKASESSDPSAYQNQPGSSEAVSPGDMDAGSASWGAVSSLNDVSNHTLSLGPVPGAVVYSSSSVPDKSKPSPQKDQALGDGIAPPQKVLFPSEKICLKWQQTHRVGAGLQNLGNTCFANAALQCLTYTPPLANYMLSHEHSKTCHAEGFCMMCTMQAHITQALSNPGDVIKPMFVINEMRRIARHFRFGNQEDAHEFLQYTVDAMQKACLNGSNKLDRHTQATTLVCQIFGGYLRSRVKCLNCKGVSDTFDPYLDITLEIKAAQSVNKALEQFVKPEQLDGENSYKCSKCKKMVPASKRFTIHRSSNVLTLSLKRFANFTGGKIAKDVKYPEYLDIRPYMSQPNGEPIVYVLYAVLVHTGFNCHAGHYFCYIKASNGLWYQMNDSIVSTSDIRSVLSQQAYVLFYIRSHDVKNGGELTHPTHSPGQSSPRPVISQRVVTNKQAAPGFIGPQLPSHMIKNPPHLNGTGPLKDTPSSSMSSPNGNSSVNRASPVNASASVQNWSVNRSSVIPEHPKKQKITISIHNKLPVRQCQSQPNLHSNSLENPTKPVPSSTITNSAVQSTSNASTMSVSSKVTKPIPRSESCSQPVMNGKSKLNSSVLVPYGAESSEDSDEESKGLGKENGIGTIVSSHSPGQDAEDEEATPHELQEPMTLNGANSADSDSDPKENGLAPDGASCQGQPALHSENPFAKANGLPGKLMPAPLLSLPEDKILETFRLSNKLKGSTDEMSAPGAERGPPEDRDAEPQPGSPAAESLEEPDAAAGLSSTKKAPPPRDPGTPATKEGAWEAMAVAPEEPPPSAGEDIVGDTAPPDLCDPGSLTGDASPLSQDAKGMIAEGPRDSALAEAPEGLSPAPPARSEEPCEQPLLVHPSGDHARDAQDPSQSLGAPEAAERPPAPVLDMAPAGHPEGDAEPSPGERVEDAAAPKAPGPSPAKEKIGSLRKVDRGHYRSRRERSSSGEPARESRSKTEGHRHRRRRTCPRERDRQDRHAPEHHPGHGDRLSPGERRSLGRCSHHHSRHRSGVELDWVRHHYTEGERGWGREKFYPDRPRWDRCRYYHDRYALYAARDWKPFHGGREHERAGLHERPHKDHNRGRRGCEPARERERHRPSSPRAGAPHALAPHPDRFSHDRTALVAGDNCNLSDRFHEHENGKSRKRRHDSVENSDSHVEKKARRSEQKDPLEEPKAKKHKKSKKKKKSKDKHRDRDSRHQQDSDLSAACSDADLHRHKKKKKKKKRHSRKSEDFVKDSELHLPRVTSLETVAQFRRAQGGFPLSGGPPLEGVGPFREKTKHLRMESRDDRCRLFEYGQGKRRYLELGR
In short: (§1)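 HEK293T lysate (495 µg per sample, in Tris/CHAPS/IGEPAL buffer with protease inhibitors) was treated in triplicate with fragment at 200 µM or with DMSO for 3 h. It was then treated with Biotin-Ahx-Ub-VS (0.5 µM final) for 1 h. Labelled DUBs were NeutrAvidin-enriched, digested with LysC and trypsin, and run by diaPASEF LC-MS/MS. Spectronaut label-free quantities were global-median-normalised. Values are average log2 ratios fragment/DMSO by unpaired t-test, using proteins with ≥2 unique peptides.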

[2] = molecular target: USP46 (UniProt P62068)
USP46, sequence (P62068 whole entry): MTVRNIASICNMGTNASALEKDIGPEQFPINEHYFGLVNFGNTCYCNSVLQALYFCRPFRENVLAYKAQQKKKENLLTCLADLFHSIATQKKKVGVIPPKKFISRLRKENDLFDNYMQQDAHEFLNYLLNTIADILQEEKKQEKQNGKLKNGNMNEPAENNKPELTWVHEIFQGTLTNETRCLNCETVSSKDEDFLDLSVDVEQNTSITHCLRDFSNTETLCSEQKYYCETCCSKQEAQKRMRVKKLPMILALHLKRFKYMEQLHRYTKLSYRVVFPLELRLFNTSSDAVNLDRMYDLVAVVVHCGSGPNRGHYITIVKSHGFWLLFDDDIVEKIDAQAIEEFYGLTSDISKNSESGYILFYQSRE
In short: as §1

[3] = molecular target: T2, USP47 (UniProt Q96K76)
T2 sequence (whole entry): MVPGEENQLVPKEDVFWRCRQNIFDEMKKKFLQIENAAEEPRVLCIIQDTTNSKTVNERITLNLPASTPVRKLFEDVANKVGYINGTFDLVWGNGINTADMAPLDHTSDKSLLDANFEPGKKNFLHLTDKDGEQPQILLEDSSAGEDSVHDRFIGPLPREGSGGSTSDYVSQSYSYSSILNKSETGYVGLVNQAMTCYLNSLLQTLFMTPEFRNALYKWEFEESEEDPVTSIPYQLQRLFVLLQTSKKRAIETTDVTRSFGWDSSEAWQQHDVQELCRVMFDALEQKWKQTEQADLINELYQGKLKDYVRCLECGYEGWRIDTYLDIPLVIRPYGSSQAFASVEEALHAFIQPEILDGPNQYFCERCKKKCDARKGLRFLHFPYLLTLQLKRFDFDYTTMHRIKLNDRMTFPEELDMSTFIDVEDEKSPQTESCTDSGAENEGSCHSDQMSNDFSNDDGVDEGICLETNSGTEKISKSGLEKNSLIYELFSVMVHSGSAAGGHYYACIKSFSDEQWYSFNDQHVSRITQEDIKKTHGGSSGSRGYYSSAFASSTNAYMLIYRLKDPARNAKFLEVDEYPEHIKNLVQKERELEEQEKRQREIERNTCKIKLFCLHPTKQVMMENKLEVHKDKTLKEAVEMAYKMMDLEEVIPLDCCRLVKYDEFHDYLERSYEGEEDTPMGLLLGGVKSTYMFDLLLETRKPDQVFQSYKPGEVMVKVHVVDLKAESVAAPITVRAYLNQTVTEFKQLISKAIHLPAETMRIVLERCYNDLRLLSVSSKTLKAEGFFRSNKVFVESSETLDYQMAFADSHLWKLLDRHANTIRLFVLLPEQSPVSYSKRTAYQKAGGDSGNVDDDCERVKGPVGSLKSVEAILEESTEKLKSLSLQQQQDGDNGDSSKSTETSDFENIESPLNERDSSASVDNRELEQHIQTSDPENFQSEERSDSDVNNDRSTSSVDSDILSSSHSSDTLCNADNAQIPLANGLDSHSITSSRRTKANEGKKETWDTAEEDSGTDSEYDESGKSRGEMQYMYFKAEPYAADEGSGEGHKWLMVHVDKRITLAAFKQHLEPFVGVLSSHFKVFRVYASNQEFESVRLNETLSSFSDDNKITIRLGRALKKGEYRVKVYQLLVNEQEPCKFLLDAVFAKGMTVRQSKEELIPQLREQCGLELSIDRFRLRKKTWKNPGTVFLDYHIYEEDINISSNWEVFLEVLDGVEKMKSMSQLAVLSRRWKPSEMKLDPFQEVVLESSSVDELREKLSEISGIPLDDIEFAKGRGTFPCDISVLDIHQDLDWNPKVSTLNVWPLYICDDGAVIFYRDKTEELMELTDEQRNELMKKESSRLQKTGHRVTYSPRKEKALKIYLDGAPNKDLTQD
In short: as §1

[4] = molecular target: T3, USP48 (UniProt Q86UV5)
T3 sequence (whole entry): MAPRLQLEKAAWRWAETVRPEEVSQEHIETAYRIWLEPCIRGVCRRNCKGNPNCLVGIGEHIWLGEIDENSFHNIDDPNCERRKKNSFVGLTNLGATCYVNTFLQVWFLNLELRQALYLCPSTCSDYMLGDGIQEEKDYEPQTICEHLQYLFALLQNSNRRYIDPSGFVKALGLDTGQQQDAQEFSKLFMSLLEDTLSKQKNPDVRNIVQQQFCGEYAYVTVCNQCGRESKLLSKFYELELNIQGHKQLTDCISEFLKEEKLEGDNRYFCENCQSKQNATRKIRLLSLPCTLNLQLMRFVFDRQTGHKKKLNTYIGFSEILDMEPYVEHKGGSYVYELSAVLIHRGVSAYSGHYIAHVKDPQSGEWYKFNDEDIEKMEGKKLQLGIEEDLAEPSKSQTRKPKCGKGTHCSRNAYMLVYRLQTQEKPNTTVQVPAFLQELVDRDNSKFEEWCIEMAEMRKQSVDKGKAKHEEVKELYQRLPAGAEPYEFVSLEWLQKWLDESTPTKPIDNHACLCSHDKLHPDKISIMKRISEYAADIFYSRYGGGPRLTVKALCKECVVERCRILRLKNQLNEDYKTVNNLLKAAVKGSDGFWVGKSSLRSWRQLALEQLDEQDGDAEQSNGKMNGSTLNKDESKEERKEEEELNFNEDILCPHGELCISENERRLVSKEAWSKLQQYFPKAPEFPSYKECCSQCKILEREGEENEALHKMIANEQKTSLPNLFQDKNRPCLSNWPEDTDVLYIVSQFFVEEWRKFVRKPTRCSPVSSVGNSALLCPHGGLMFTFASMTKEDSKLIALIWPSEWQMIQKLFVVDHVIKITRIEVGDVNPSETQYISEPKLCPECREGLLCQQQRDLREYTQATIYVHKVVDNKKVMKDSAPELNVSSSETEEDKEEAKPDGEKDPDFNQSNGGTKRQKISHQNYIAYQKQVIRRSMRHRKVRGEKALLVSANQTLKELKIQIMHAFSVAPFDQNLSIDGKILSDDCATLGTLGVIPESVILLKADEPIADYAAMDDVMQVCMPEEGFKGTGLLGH
In short: as §1

[5] = molecular target: T4, USP5 (UniProt P45974)
T4 sequence (whole entry): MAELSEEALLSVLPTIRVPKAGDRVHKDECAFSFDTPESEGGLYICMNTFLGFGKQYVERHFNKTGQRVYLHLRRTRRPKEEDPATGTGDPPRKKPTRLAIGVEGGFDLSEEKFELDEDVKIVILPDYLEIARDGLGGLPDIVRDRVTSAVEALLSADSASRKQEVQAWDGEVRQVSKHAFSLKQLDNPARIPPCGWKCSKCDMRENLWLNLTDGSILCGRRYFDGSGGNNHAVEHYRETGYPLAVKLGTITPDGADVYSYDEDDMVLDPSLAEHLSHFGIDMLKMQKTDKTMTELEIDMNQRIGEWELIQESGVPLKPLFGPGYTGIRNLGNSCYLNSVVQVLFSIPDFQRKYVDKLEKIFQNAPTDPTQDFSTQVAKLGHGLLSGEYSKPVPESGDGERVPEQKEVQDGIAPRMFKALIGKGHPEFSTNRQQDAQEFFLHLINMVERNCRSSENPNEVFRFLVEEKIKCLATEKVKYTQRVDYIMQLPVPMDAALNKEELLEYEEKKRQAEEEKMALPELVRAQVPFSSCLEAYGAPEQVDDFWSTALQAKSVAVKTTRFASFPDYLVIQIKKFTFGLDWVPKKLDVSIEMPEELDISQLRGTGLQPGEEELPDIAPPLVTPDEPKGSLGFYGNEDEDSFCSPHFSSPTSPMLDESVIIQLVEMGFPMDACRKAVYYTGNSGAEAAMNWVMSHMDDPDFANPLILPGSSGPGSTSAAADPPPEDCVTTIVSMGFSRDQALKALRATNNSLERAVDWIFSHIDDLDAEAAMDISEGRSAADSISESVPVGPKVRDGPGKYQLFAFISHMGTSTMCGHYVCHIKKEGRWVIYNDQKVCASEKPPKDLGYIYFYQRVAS
In short: as §1

[6] = molecular target: USP54 (UniProt Q70EL1)
USP54, sequence (Q70EL1 whole entry): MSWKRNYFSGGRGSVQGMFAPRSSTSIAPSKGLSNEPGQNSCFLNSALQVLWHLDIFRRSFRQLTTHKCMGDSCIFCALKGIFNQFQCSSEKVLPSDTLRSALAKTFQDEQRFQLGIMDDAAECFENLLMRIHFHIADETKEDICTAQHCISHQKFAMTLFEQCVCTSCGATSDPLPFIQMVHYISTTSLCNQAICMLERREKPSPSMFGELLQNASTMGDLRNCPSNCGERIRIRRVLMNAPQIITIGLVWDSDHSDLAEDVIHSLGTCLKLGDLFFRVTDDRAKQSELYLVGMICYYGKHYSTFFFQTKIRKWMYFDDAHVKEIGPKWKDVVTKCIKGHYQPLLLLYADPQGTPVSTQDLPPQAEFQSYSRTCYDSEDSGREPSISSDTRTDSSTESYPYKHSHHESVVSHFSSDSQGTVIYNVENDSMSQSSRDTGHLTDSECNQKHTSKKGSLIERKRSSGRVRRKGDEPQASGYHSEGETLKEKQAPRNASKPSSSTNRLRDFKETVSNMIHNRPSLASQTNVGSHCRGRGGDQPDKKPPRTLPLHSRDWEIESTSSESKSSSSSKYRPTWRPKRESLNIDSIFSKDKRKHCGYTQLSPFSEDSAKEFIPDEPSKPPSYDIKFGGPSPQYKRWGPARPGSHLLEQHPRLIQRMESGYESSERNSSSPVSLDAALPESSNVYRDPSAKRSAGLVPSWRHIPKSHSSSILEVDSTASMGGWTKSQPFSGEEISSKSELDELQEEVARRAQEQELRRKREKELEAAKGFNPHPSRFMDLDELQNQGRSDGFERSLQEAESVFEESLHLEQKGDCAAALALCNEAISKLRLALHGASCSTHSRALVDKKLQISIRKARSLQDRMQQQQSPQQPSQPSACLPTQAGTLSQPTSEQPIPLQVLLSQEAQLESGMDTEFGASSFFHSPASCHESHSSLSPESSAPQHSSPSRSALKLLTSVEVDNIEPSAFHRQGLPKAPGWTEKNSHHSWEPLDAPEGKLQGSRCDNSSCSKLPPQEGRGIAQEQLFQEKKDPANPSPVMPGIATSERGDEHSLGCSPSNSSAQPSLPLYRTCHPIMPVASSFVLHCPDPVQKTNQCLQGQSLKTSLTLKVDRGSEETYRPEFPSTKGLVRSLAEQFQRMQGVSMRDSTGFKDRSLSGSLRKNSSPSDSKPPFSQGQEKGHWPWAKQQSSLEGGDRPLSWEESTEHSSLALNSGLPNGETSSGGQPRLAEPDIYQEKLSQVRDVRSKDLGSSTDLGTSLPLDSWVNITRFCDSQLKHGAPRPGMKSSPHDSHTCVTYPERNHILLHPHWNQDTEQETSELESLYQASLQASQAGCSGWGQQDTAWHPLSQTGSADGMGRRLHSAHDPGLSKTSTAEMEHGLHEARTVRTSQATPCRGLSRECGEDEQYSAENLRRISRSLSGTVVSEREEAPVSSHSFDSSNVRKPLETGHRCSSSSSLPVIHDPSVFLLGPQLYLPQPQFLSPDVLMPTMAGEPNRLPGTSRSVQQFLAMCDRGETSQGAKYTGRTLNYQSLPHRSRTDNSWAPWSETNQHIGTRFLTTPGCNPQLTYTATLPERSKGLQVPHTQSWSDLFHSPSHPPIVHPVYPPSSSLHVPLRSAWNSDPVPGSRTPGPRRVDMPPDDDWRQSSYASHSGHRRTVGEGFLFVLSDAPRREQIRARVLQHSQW
In short: as §1

[7] = molecular target: USP7 (UniProt Q93009)
USP7, sequence (Q93009 whole entry, looked up): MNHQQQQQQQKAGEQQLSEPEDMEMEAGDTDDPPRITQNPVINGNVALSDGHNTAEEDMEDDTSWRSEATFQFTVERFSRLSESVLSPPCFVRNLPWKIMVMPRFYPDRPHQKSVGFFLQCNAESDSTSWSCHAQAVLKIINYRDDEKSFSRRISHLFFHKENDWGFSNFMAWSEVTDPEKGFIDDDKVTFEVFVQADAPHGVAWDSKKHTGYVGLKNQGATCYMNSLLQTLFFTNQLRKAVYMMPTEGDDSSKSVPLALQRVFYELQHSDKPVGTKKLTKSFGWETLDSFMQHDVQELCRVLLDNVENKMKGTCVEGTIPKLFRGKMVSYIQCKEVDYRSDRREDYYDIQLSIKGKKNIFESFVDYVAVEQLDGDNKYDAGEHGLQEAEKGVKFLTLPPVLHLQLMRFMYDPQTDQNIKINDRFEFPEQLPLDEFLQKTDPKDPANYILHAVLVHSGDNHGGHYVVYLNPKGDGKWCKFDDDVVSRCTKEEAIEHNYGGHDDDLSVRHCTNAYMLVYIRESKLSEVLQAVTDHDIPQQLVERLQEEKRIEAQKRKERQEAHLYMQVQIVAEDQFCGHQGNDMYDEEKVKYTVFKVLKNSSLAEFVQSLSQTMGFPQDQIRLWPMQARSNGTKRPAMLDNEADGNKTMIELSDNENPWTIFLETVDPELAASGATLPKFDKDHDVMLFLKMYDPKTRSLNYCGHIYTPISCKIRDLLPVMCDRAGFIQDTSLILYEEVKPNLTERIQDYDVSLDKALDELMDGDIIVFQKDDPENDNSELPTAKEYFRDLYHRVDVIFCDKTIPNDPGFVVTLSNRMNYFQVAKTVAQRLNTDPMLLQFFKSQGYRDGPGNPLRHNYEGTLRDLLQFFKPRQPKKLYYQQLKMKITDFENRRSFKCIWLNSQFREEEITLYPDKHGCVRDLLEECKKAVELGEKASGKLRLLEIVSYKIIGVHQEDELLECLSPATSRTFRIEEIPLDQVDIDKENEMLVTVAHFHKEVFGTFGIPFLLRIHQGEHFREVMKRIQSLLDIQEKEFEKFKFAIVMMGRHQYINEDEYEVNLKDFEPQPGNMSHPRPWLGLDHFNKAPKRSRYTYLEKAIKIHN
In short: as §1

[8] = molecular target: T5, USP8 (UniProt P40818)
T5 sequence (whole entry): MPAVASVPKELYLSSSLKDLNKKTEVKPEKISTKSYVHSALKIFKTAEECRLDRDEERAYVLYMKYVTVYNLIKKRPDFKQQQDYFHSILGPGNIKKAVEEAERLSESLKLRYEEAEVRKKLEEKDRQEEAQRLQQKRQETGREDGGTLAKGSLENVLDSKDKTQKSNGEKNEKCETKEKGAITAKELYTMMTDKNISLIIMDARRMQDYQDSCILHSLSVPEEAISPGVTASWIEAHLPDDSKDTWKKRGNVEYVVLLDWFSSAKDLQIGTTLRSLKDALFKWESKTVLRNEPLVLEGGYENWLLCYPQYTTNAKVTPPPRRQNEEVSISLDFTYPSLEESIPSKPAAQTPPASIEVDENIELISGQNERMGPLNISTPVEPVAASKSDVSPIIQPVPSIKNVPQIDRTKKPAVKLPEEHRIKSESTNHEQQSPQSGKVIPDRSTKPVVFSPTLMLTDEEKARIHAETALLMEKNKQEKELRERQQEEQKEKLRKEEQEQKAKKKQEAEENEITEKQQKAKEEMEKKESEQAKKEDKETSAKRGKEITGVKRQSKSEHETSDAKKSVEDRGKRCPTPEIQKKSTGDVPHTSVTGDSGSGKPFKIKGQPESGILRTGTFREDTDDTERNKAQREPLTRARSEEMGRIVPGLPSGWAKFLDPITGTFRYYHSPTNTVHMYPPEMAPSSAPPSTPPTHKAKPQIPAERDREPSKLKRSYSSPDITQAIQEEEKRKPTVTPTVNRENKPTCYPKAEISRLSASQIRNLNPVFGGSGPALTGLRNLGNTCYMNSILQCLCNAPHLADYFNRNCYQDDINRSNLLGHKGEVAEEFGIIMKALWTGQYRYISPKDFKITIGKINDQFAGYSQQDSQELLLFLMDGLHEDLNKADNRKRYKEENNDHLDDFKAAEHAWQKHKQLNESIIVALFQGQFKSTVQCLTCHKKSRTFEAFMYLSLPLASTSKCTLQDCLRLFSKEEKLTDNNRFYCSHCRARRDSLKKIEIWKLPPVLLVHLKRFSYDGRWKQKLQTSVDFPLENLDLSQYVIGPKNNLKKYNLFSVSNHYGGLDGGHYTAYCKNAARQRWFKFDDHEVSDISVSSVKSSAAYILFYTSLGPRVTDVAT
In short: as §1

[9] = molecular target: USP9X (UniProt Q93008)
In short: as §1

[10] = molecular target: UniProt O00487
UniProt O00487, sequence (O00487 whole entry): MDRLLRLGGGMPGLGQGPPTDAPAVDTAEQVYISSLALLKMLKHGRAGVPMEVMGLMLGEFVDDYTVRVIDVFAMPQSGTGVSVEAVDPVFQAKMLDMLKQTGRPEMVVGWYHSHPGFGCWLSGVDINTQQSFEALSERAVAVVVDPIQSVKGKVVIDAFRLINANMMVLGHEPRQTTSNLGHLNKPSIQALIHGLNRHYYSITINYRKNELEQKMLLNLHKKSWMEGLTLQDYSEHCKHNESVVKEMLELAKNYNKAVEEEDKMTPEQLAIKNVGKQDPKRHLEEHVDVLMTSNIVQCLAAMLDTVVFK
In short: as §1

Measured: log2 ratio of Biotin-Ahx-Ub-VS probe labelling

Cc1n[nH]c(=O)c2c(NC(=O)CCl)oc(C)c12
inactive: [1] 0.339 | [2] -0.0434 | [3] 0.166 | [4] -0.0393 | [5] -0.00864 | [6] -0.153 | [7] -0.0198 | [8] -0.29 | [9] -0.056 | [10] -0.0655
